Results taken from ChEMBL document CHEMBL4513216, “Probing the Open Global Health Chemical Diversity Library for Multistage-Active Starting Points for Next-Generation Antimalarials” (ACS Infect Dis, 2020).
Among all 69,000 compounds or so, about 8,600 (12%) showed an effect of 50% or more. The full list was thinned out, with strong results kept by preference.

Test system: Plasmodium berghei
Assay: Screen against P. berghei liver stage (PbLuc), transformed with Luciferase, at 10uM
Format: functional, HepG2
Settings: tested at 10 uM

Going from CS(=O)(=O)NCC1OCCc2cn(CC3CC3)nc21 (stereo not drawn) to CCS(=O)(=O)NCC1OCCc2cn(CC3CCOCC3)nc21 (stereo not drawn), the INHIBITION rises from 44.2% to 66.8%.

Compared with Fc1cccc(CNCC2OCCc3cn(CC4CCOCC4)nc32)c1 (stereo not drawn), CN(C)S(=O)(=O)NCC1OCCc2cn(CC3CCOCC3)nc21 (stereo not drawn) is lower in INHIBITION: 68.4% for the first, 20.1% for the second.

First: O=C(Cc1ccsc1)NCC1OCCc2cn(CC3CC3)nc21 (stereo not drawn)
Second: O=C1C[C@@H]2CC[C@H](CN1)N2C(=O)CCc1ccsc1
The INHIBITION of the first is lower: -46.6% for the first, 36.7% for the second.

First: COCCCn1ccc(NCc2ccc(NC(C)=O)cc2)n1
Second: CCOc1ccc(CNCCCn2ccnc2)cc1Cl
The INHIBITION of the first is higher: 19.7% for the first, -32.1% for the second.

Going from COc1cc2c(cc1C(=O)N1CCCCC1c1ccccn1)CCC2 (stereo not drawn) to Cc1ccccc1C(=O)N1CCC(n2nnc3cc(F)ccc32)CC1, the INHIBITION falls from 11.6% to -30.1%.

First: Cc1ccc2nc(C(=O)N3C[C@@H](C(=O)O)[C@H](c4ccccc4)C3)cn2c1
Second: O=C(c1cccs1)N1CCOCC2(C1)CN(c1ccccc1)C(=O)CO2 (stereo not drawn)
The INHIBITION of the first is lower: -46% for the first, -8.28% for the second.

Going from CCOCC1CN(c2ccncn2)Cc2cnn(CC3CC3)c21 (stereo not drawn) to COCC(=O)N1CCC2(C1)c1ccccc1S(=O)(=O)N2CC1CC1 (stereo not drawn), the INHIBITION rises from -8.19% to 17.6%.

First: Cc1nccn1C1CCCN(C(=O)c2cccc(Cn3ccnc3)c2)C1 (stereo not drawn)
Second: CC(=O)N1CCOCC(Cc2ccc3c(ccn3C)c2)C1 (stereo not drawn)
The INHIBITION of the first is higher: -6.14% for the first, -20.265% for the second.

Going from O=C(CCc1cc2n(n1)CCCNC2)N1CCC(N2CCOC2=O)CC1 to CC(=O)N1CCC(NC(=O)CN2CCCc3c(C)ccc(F)c32)CC1, the INHIBITION rises from -39.2% to -7.13%.

Going from COCCNc1nnc(-c2ccc(C)nc2)s1 to CSc1ncc(C(=O)NCCn2nccc2C)cn1, the INHIBITION rises from -74.5% to 5.785%.

Going from CCc1nc(CN2CC[C@@](O)(CCOC)[C@H](C)C2)cs1 to COCC(=O)N1CCC2(C1)c1ccccc1S(=O)(=O)N2CCC(C)C (stereo not drawn), the INHIBITION falls from 0.868% to -14.2%.

First: CCOc1cc(CNCCCn2ccnc2)cc(Cl)c1OCC
Second: CCOc1cc(CNCCCn2ccnc2)cc(Cl)c1OC
The INHIBITION of the first is higher: 58.1% for the first, 49.5% for the second.

First: CC(=O)NCC1CCC2(CCN(c3ncnc4oc(C)nc34)CC2)O1 (stereo not drawn)
Second: CC(=O)N1CCC2(CC1)CC(NS(C)(=O)=O)c1ccccc1O2 (stereo not drawn)
The INHIBITION of the first is higher: 34.9% for the first, 25.9% for the second.

Going from Cc1cnn(-c2cccc(N3CCN(c4cc(C)nc(C)n4)CC3)n2)c1 to Cc1cnn(-c2cccc(N3CCCC3)n2)c1, the INHIBITION falls from 85.5% to 30.3%.

Going from Cc1cnn(-c2cccc(N3CCCCC3)n2)c1 to CCCS(=O)(=O)NC(C)C(=O)NCc1ccnc(N2CCCC2)c1 (stereo not drawn), the INHIBITION falls from 39.3% to 14.4%.

Compared with CC(=O)N1CCCC1C(=O)NCCOc1ccc(C(C)C)cc1 (stereo not drawn), CC(=O)N1CCC2(C1)c1ccccc1S(=O)(=O)N2CCC(C)C (stereo not drawn) is lower in INHIBITION: 29.4% for the first, -61.6% for the second.

Going from CC(C)Cn1c(=O)n(CCCn2cccn2)c2cc(C(=O)O)cnc21 to O=C(CO)N1CCc2onc(Cn3cccn3)c2C1, the INHIBITION rises from -18.1% to 51.2%.

Compared with Cn1cc(NC(=O)N2CCN(Cc3cscn3)CC2)ccc1=O, COC(=O)c1cccn1C1CCN(C(=O)c2c(C)noc2C)CC1 is lower in INHIBITION: 48.3% for the first, 36.1% for the second.

Compared with O=C(Cn1nnc(-c2ccc(F)cc2)n1)N1CCOCC(O)C1 (stereo not drawn), O=C(CCCn1nnc(-c2ccc(F)cc2)n1)N1CCOCC(CO)C1 (stereo not drawn) is higher in INHIBITION: 38.6% for the first, 52% for the second.

First: CC[C@H]1COCCN1C(=O)CCCn1nnc(-c2ccc(F)cc2)n1
Second: CN(C)CC(=O)N1CCc2onc(Cn3cccn3)c2C1
The INHIBITION of the first is higher: 35% for the first, 33.4% for the second.

Going from CC(=O)N1CCC2(C1)c1ccccc1S(=O)(=O)N2Cc1ccccc1 (stereo not drawn) to CC(=O)N1CCC2(C1)c1ccccc1S(=O)(=O)N2C (stereo not drawn), the INHIBITION rises from 6.72% to 50.4%.

Going from COCC(=O)N1CCC2(C1)c1ccccc1S(=O)(=O)N2C (stereo not drawn) to CC1CN(C(=O)CN(Cc2ccco2)Cc2cccs2)CCO1 (stereo not drawn), the INHIBITION falls from 65.3% to -19.9%.

First: CC(C)c1nnc(CCC(=O)N2CCOC(c3cnccn3)C2)o1 (stereo not drawn)
Second: CC(C)C[C@H](N)c1nnc(SCC(N)=O)o1
The INHIBITION of the first is higher: 11.8% for the first, -21.4% for the second.

First: NS(=O)(=O)CCCNC(=O)c1cnc(-c2ccsc2)s1
Second: CCC(=O)N1CCc2onc(CNS(C)(=O)=O)c2C1
The INHIBITION of the first is lower: 41.4% for the first, 69.3% for the second.

Going from Cn1cc(CN2C[C@@H]3COC[C@@H](C(=O)N4CCCCO4)[C@@H]3C2)cn1 to CS(=O)(=O)NCc1noc2c1CN(C(=O)C1CCC1)CC2, the INHIBITION falls from 39.8% to 18.6%.

First: O=C(CC(F)(F)F)N1CCc2onc(Cn3cccn3)c2C1
Second: CS(=O)(=O)NCc1noc2c1CN(C(=O)C1CC1)CC2
The INHIBITION of the first is higher: 32.4% for the first, 30.3% for the second.

Work on COc1cc2c(cc1OC)C(=O)C(Sc1nnnn1C)C2 (stereo not drawn) yielded an INHIBITION of 26.4%.
